Here are results for five compounds from PubChem BioAssay (NCATS).

Results filed as inconclusive are left out. Activity calls are given as the source filed them. The call rests on the fitted dose curve; in most records, active means well fitted cell-killing curve with a large enough effect; inconclusive means small, poorly fitted or top-dose-only effect; inactive means flat fitted curve, though single readings scatter.

The test in a line: Cellular viability qHTS for adrenocortical cancer (ACC) cell line NCI-H295R (AID 1963990).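 Further: 0% = DMSO only wells and -100% = full killing with cytotoxic reference compound; nearly all actives have a fitted effect of over 60% in size.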 To be noted: CellTiter-Glo ATP luminescence, 48 h; series mostly up to 46.1 µM; activity change, negative = viability loss: at the top concentration. The method, boiled down:
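IC50 and maximal efficacy derive from four-parameter logistic modelling of titration curves, with reads scaled between DMSO-only wells (0%) and doxorubicin hydrochloride (100% inhibition). Compounds spanned up to 46 uM over 48 h.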
On the technique in general: qHTS replaces the single test concentration by a dilution series.
Turning to `CC12CCC(CC1)C(C)(C)O2`, the “activity change, negative = viability loss” value is -7.9% (inactive).
As to `Cc1cc(NS(=O)(=O)c2ccc(N)cc2)no1`, the “activity change, negative = viability loss” value is -26.9% (inactive).
Regarding `COc1ccc(CN(CCN(C)C)c2ccccn2)cc1`, the “activity change, negative = viability loss” value is -1.86% (inactive).
Under `O=C(O)c1ccc[n+]([O-])c1` stands -11.4% (inactive); under `CC(CC(C#N)(c1ccccc1)C(C)C)N(C)C` (stereo not given), -17.7% (inactive).
